# Test results taken from PubChem BioAssay.
# The other results are listed elsewhere or left out. Activity calls are given as the source filed them.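 The calls were made as follows, unless noted: active = GFP response above 150% of the DMSO level; inconclusive = fewer than 70 events counted for a yeast strain; inactive = the rest.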
# Tests used:
# [1] = RPL19A-GFP modulators, yeast TOR pathway, confirmation, cell-based, S. cerevisiae, flow cytometry, cherry picks, mother/daughter gates (AID 2270;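 active = GFP response below 50% of the DMSO control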); conditions: S. cerevisiae RPL19A-GFP strain, 3 h, at 10 µM, stronger effect = lower value, 100 = same GFP as DMSO wells
# [2] = LAP4-GFP expression modulators in yeast, confirmation, cell-based, cherry picks, flow cytometry, mother/daughter gates (AID 2271;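 active = GFP response above 150% of the DMSO control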;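 also: ratio of sample to DMSO plate mean so 100% equals DMSO level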); conditions: S. cerevisiae LAP4-GFP strain, 3 h, at 10 µM, stronger effect = higher value, 100 means same as DMSO control
# [3] = modulators of MEP2-GFP levels in yeast, confirmation, S. cerevisiae, flow cytometry GFP, cherry picks (AID 2272;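 active = GFP response above 150% of the DMSO control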;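 also: ratio of well signal to plate DMSO mean so 100% equals DMSO level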); conditions: S. cerevisiae MEP2-GFP strain, 3 h, at 10 µM, stronger effect = higher value
# [4] = AGP1-GFP expression modulators, hit retest, confirmation, cell-based, flow cytometry, S. cerevisiae, cherry picks (AID 2273);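 also: median GFP channel fluorescence over the whole cell population gate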; conditions: S. cerevisiae AGP1-GFP strain, 3 h, at 10 µM
# [5] = modulators of CIT2-GFP expression in yeast, confirmation, S. cerevisiae, GFP fusion, cherry picks, mother/daughter gates (AID 2274); conditions: S. cerevisiae CIT2-GFP strain, flow cytometry, 3 h, at 10 µM, stronger effect = higher value
# [6] = compound autofluorescence in yeast s288c, dose response, artefact control for yeast TOR pathway GFP screen, s288c strain (AID 2757;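 active = fluorescence span over the dose series, or activity score, above about 33, limit read from the data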;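 also: thousands of bead-calibrated equivalent soluble fluorophore molecules from median cell fluorescence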); conditions: S. cerevisiae s288c, 520 nm autofluorescence, flow cytometry, 3 h; at 33 µM; stronger effect = higher value; zero means same as solvent-only cells
# [7] = measured here: daughter cell gate
# [8] = measured here: mother cell gate
Structure (SMILES),GFP response vs DMSO [1],"GFP response vs DMSO [1, 7]","GFP response vs DMSO [1, 8]",GFP response relative to DMSO [2],GFP response vs DMSO [3],"GFP response, % of DMSO [4]","GFP response, % of DMSO [5]","GFP response, % of DMSO [5, 7]","GFP response, % of DMSO [5, 8]",GFP response relative to DMSO ([2]; measured here: daughter cell gate response),GFP response relative to DMSO ([2]; measured here: mother cell gate response),fluorescence change (kMESF span) [6]
O=C(O)CCC(=O)OCC1CCCCC1,96.7% (inactive),97.6%,95.6%,104% (inactive),103% (inactive),99.3% (inactive),98.6% (inactive),95.8%,94.9%,,,
CC1=C/C(=N\OS(=O)(=O)c2ccccc2)C(C)=CC1=O,79.2% (inactive),,66.3%,262% (active),118% (inactive),108% (inactive),98.8% (inactive),117%,88.2%,136%,243%,
CCc1ccc(C2CC(c3ccco3)=NN2S(C)(=O)=O)cc1 (stereo unspecified),108% (inactive),108%,101%,131% (inactive),180% (active),108% (inactive),188% (active),,,,,
Cc1ccc(-c2nn(C(C)(C)C)c3ncnc(N)c23)cc1,46.7% (active),43.7%,46.7%,175% (active),116% (inactive),95.7% (inactive),45.8% (inactive),62.1%,43.5%,,,-0.9 (inactive)
